# Screening results from PubChem.
# KCNQ2 block – KCNQ2 (rat) channel inhibition. B-score at 10 µM. O88943. AID 2156. hit rate 1.1% among 310,000. CHO-K1 KCNQ2, FluxOR thallium flux, 20 min; active compounds read low;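 active = fluorescence ratio B-score at most minus 3 library SDs, with starting brightness B-score within 2 library SDs, cut at about -5.5 in these data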
# Target sequence (O88943 whole entry, looked up): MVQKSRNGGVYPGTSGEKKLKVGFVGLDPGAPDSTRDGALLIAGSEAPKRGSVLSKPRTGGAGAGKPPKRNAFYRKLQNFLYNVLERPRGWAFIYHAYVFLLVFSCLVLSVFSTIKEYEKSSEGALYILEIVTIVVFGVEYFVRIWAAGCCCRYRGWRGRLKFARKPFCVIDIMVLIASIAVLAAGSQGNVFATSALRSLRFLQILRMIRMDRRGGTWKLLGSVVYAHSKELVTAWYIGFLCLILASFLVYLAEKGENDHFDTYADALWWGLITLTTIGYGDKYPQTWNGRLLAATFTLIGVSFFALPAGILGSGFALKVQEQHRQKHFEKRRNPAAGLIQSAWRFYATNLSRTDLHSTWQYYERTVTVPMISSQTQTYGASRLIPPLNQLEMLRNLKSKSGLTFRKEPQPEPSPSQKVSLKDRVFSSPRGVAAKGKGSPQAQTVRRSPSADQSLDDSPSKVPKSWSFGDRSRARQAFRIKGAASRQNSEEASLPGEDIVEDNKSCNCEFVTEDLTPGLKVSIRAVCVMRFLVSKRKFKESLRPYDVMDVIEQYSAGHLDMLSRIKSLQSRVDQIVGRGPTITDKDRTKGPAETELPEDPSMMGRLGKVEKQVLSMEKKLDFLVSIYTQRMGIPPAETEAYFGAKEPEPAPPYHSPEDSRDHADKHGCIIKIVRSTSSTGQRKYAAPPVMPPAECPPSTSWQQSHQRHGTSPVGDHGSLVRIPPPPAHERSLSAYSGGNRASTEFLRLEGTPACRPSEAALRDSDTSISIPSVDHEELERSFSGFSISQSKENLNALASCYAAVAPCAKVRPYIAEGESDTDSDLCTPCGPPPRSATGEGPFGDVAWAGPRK
# KCNQ2 enhance – KCNQ2 (rat) channel potentiation | CHO-K1 KCNQ2, FluxOR thallium flux fluorescence; active compounds read high | B-score at 10 µM | AID 2239 | hit rate 0.54% among 310,000;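 active = fluorescence ratio B-score at least 3 SD of library B-scores, with initial fluorescence B-score within 3 of them, cut at about 5.3 in these data; same plate scores as AID 2156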;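 note: B-score of peak minus minimum over baseline fluorescence ratio after K+ and Tl+ stimulus; positive B-score means potentiation of KCNQ2 with more thallium influx and brighter signal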
# Kir21 conf inh – confirmation of mouse Kir2.1 potassium channel inhibitors | shares compounds with KCNQ2 enhance | hit rate 41% among 2,300 | Kir2.1-expressing cells, FluxOR thallium flux fluorescence; active compounds read low | Tl flux remaining, % of negative control (active compounds read low), % at 10 µM;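 active = Primary-screen hit whose thallium flux fell at least 3 control SD below untreated wells in both duplicates, with normal baseline fluorescence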
# HEK293 ctr – counter-screen for Kir2.1 inhibitors: effect in parental HEK293 cells | hit rate 19% among 2,300 | FluxOR signal as % of negative control (100 = no effect), % at 10 µM | FluxOR thallium flux fluorescence; 0% = unstimulated blank wells | shares compounds with KCNQ2 enhance;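 active = dye signal at least 3 control SD above or below untreated wells in both duplicates, raw fluorescence within 3, either direction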;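 note: percent is based on the flux ratio of peak minus minimum fluorescence over baseline F0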
# CHO-K1 ctr – counter-screen for KCNQ2 potentiators: effect in parental CHO-K1 cells; AID 2282; shares compounds with KCNQ2 enhance; activity increase over 3SD of controls, % at 10 µM; hit rate 43% among 1,200; FluxOR thallium flux fluorescence; zero = vehicle mean+3SD, 100% = vehicle-minus-blank window;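 active = signal rise of at least 3 SD above the untreated control mean, in both duplicate wells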;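 note: counter screen of KCNQ2 potentiator hits so any rise reflects channel-independent effects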
# KCNQ1 pot spec – selectivity of KCNQ2 potentiators: effect on human KCNQ1 | shares compounds with KCNQ2 enhance | activation over 3SD threshold, % at 10 µM | CHO KCNQ1 stable, FluxOR thallium flux fluorescence; beyond 3SD, as % of vehicle-control signal | hit rate 28% among 1,200;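 active = fluorescence ratio rise of at least 3 SD of vehicle wells above their mean, in both replicate wells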
# KCNQ2 pot conf – rat KCNQ2 channel potentiator confirmation; CHO-KCNQ2 cells, FluxOR thallium flux fluorescence; AID 2287; shares compounds with KCNQ2 enhance; potentiation, less the hit threshold, % at 10 µM; hit rate 68% among 1,200;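 active = fluorescence ratio rising 3 SD or more over the vehicle control mean in both replicates, plus primary screen hit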;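 note: peak minus minimum thallium fluorescence divided by baseline after K/Tl stimulus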
# Kir2-1 sel – selectivity of KCNQ2 potentiators: effect on mouse Kir2.1; shares compounds with KCNQ2 enhance; AID 2345; activity over 3SD threshold, % at 10 µM; hit rate 2% among 1,200; HEK293 Kir2.1, FluxOR thallium flux fluorescence;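 active = fluorescence ratio rise of at least 3 SD above the vehicle-control mean, seen in both replicates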
# KCNQ2 W236L MoA – potentiates the retigabine-insensitive rat KCNQ2 W236L mutant channel. shares compounds with KCNQ2 enhance. hit rate 10% among 940. CHO KCNQ2-W236L, automated patch clamp current. AID 2558. current increase over 3SD of negative controls (%), active compounds read high, % at 25 µM;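 active = current increase at least 3 SD of the untreated controls above them in both duplicate recordings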
# Numbers stand for hits; . = inactive; / = no result given. In the library only some 1.6% were active in any assay of this set; here they are far more common.
SMILES,KCNQ2 block,KCNQ2 enhance,Kir21 conf inh,HEK293 ctr,others
CCN1CCc2c(C#N)c(NCc3ccccc3)nc(N(CC)CC)c2C1,.,9.13,.,.,CHO-K1 ctr=.;KCNQ1 pot spec=.;KCNQ2 pot conf=31.4;Kir2-1 sel=.;KCNQ2 W236L MoA=.
CC1(C)OC(=O)N(c2ccccc2)C12C=Cc1cc(Br)ccc1O2 (stereo not drawn),.,/,/,/,
COc1cc(CCC(=O)N2CCN(c3cccc(C)c3C)CC2)cc(OC)c1OC,.,/,/,/,
CS(=O)(=O)N1CCC(C(=O)NCc2ccc(Cl)cc2)CC1,.,/,/,/,
CCc1ccc(NC(=O)C(=O)NNC(=O)c2ccc(OC)cc2)cc1,.,24.5,.,.,CHO-K1 ctr=.;KCNQ1 pot spec=.;KCNQ2 pot conf=.;Kir2-1 sel=.;KCNQ2 W236L MoA=.
Cc1c(-n2c(SCC(=O)O)nnc2-c2ccccc2Br)c(=O)n(-c2ccccc2)n1C,.,.,/,/,
N#Cc1ccc(CN2C(=O)NC3(CCCCCC3)C2=O)cc1,.,/,/,/,
CCCCNC(=O)c1cn(C)c2ccc(S(=O)(=O)N3CC(C)CC(C)C3)cc2c1=O (stereo not drawn),.,.,/,/,
c1ccc(C2CC(c3ccccc3)C(c3ccccc3)N2)cc1 (stereo not drawn),.,/,/,/,
Oc1ccc2ccccc2c1C=Nc1ccccc1Br,.,/,/,/,
COc1ccc(OC)c(NC(=O)Nc2c(O)ccc3ccccc23)c1,.,7.8,/,/,CHO-K1 ctr=.;KCNQ1 pot spec=.;KCNQ2 pot conf=.;Kir2-1 sel=.
Cc1ccccc1-c1nc(C(=O)NCC2CCCO2)cc2c1[nH]c1ccccc12 (stereo not drawn),.,/,/,/,
COc1cccc(N(CC(=O)N2CCCCCC2)S(C)(=O)=O)c1,.,/,/,/,
COc1cccc(NC(=O)c2ccc3c(c2)CCN3S(C)(=O)=O)c1,.,17,.,.,CHO-K1 ctr=2.5;KCNQ1 pot spec=.;KCNQ2 pot conf=.;Kir2-1 sel=.
COc1ccc(-c2nc(N)ncc2-c2csc(C)n2)c(O)c1OC,.,/,/,/,
Cc1cc2c(=O)n(C)c(SCC(=O)Nc3ccccc3C)nc2s1,.,/,/,/,
CCNCc1cc(Cl)c(OCc2ccccc2)c(OCC)c1,.,/,42.5%,.,
CCCCn1c(N)c(N(CC(C)C)C(=O)c2cc(S(=O)(=O)N3CCCCC3)ccc2C)c(=O)[nH]c1=O,.,.,/,/,
COC(=O)c1ccc(C(=O)NC(=S)Nc2nc3c(s2)CCCC3)cc1,.,7.3,.,.,CHO-K1 ctr=83;KCNQ1 pot spec=.;KCNQ2 pot conf=.;Kir2-1 sel=.;KCNQ2 W236L MoA=.
O=C(Nc1cccc(C(F)(F)F)c1)c1csc(-c2ccncc2)n1,.,.,/,/,
CSc1nnc(NC(=O)c2nc(S(=O)(=O)Cc3cccc(C)c3)ncc2Cl)s1,.,13,/,/,CHO-K1 ctr=.;KCNQ1 pot spec=4.6;KCNQ2 pot conf=84;Kir2-1 sel=.;KCNQ2 W236L MoA=35%
Cc1onc(-c2c(F)cccc2Cl)c1C(=O)OCC(=O)NC(N)=O,.,.,/,/,
Cc1noc(C(=O)Nc2cccc(Cl)c2)c1Cl,.,.,/,/,
Cc1c(CCC(=O)O)c(=O)oc2cc(OCc3ccccc3F)ccc12,.,.,/,/,
CC(NC(=O)c1ccccc1Br)c1ccc2c(c1)CCCC2 (stereo not drawn),.,/,/,/,
SMILES,KCNQ2 block,KCNQ2 enhance,Kir21 conf inh,HEK293 ctr,others
CCOC(=O)N1CCN(C(=O)c2cnn3c(C(F)F)cc(-c4ccc(C)cc4)nc23)CC1,.,.,/,/,
CNC(=O)c1nnsc1S(=O)(=O)c1ccc(Cl)cc1,-7.1,.,.,.,
NC(=O)C1CCN(CC(=O)Nc2nc(-c3ccccc3)cs2)CC1,.,/,/,/,
Cc1ccc(S(=O)(=O)Oc2ccccc2/C=N/N=C(N)N)cc1,.,/,46%,.,
Cc1ccccc1C(=O)NC(CC(C)C)C(=O)Nc1ccc(F)c([N+](=O)[O-])c1 (stereo not drawn),.,/,/,/,
Cc1cccc(OCC(=O)NCCNC(=O)c2ccccn2)c1,.,.,/,/,
CCOP(=O)(OCC)c1nc(-c2cccc([N+](=O)[O-])c2)oc1N1CCCCC1,.,/,/,/,
O=C(NNC(=O)c1ccccc1OCc1ccc(F)cc1)c1ccncc1,.,6.1,.,.,CHO-K1 ctr=23;KCNQ1 pot spec=.;KCNQ2 pot conf=.;Kir2-1 sel=.
